Compound activity deposited in PubChem by National Center for Advancing Translational Sciences (NCATS).
HCMV inh: human cytomegalovirus inhibition; HFF cells, HCMV-luciferase reporter, 72 h; active compounds read low; activity change, negative = inhibition, % at 57.5 µM; 410,000 tested, 4.5% active; in the data active = activity change below about -60%; inconclusive = no clear call, values can overlap the other calls; inactive = above about -39%
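After 16 h attachment at 37C, HFF cells received test compound and HCMV-luciferase (1 PFU/cell); reporter luminescence read 72 h later, data normalized against buffer-only and known inhibitor Salinomycin.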
HCV inhibitor: blocks hepatitis C virus; Potency, µM (series often up to 41.8 µM), hits mostly inhibitors; Huh7.5.1 HCVcc-Cre infection, luciferase reporter, 44 h; AID 651820; 340,000 tested, 3.4% active
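HCVcc-Cre virus at an moi near 0.5 was added right after compound to cells cultured 4 h from seeding (1,000 cells/well). Luciferase activity was determined 44 h later, 15 min after substrate addition at RT.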
Pf growth 96h: P. falciparum growth inhibition at 96 hours; P. falciparum luciferase reporter growth, 96 h; Potency, µM (top dose mostly 28.7 µM), most hits filed as inhibitors; 320,000 tested, 6.9% active; AID 504834
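P. falciparum expressing integrated firefly luciferase grown in erythrocytes (2% hematocrit, 0.05% parasitemia final) with compounds for 96 hours at 37 C, 5% CO2. Growth inhibition read as loss of luminescence after adding luciferase detection reagent.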
Pf growth 48h: inhibits P. falciparum growth in the first generation, 48 h. Potency, µM (top dose mostly 28.7 µM), actives largely listed as inhibitors. P. falciparum luciferase growth in erythrocytes, 48 h. 310,000 tested, 5.9% active
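First compound was added to culture medium, then infected red cells at 0.1% parasitemia and 2% hematocrit (final). After incubation at 37 C under 5% CO2, luciferase detection reagent was dispensed and light output recorded.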
SARS PLP yeast: blocks SARS-CoV papain-like protease in a yeast assay; S. cerevisiae expressing SARS-CoV PLpro, growth rescue; Potency, µM (series often up to 32.9 µM), actives largely listed as activators; 330,000 tested, 0.19% active; AID 485353; calls by dose curve; note: nearly all actives have a fitted effect of over 55% in size
Sm TGR block: blocks Schistosoma mansoni thioredoxin glutathione reductase; Q962Y6; purified TGR, DTNB reduction, TNB absorbance 405 nm; Potency, µM (titrated, usually from 114 µM), usual class: inhibitors; 360,000 tested, 3% active; AID 485364; note: nearly all actives have a fitted effect of over 60% in size
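Kinetic colorimetric format: TGR-catalysed, NADPH-driven DTNB reduction monitored via TNB absorbance. Enzyme dispensed at 20 nM; compound exposure 15 min at room temperature before reaction start.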
A number is an active result. Most compounds without a hit are left out; they make up all but 15% or so of the library. Unless noted, calls come from the whole dose curve; as a rule, active = well fitted curve in the direction sought with a large enough effect; inconclusive = small, poorly fitted or top-dose-only effect, or another doubt; inactive = no such curve, though single readings can be large; an effect the other way counts as inactive or inconclusive.

How did CC(C)(c1ccccc1)c1ccc(OCCN2CCOCC2)cc1 do in these assays?
HCMV inh: inactive; HCV inhibitor: inactive; Pf growth 96h: inconclusive; Pf growth 48h: inactive; SARS PLP yeast: inactive; Sm TGR block: inactive

Results for O=C(O)CCN1C(=O)c2ccccc2Sc2ncccc21 ?
HCMV inh: inactive; HCV inhibitor: inactive; Pf growth 96h: inactive; Pf growth 48h: inactive; SARS PLP yeast: inactive; Sm TGR block: inactive

Results for CCc1ccccc1NC(=O)c1ccc(CN2CCC(Cc3ccccc3)CC2)cc1 ?
HCMV inh: inactive; HCV inhibitor: 13µM; Pf growth 96h: inactive; Pf growth 48h: 1µM; SARS PLP yeast: inactive; Sm TGR block: inactive

What do the screens show for `CC(=O)Nc1ccc(NC(=O)c2csc([C@@H]3C[C@H](O)[C@@H](CO)O3)n2)cc1`?
HCMV inh: inactive

How did NC(=O)CN1C(=O)C(O)(CC(=O)/C=C\C=C\c2ccccc2)c2ccccc21 (configuration not stated) do in these assays?
HCMV inh: -70; HCV inhibitor: inactive; Pf growth 96h: inactive; Pf growth 48h: inactive; SARS PLP yeast: inactive; Sm TGR block: inactive

Results for O=C(COc1coc(CN2CCc3ccccc3C2)cc1=O)Nc1cccc([N+](=O)[O-])c1 ?
HCMV inh: inactive; HCV inhibitor: inconclusive; Pf growth 96h: inconclusive; Pf growth 48h: 12µM; SARS PLP yeast: inactive; Sm TGR block: inactive

How did O=C(N/N=C/c1ccc(F)cc1)c1c(O)c2ccccc2[nH]c1=O do in these assays?
HCMV inh: inactive; HCV inhibitor: inactive; Pf growth 96h: inactive; Pf growth 48h: inactive; SARS PLP yeast: inactive; Sm TGR block: inactive

How did CSc1ccc(C(=O)NC2CCSc3ccccc32)cc1 (configuration not stated) do in these assays?
HCMV inh: inactive; HCV inhibitor: inactive; Pf growth 96h: inconclusive; Pf growth 48h: inactive; SARS PLP yeast: inactive; Sm TGR block: inactive

Results for O=C(/C=C/c1cn(-c2ccccc2)nc1-c1cccs1)NCCN1CCOCC1 ?
HCMV inh: inactive; HCV inhibitor: 14µM; Pf growth 96h: inconclusive; Pf growth 48h: inconclusive; SARS PLP yeast: inactive; Sm TGR block: inactive

What do the screens show for `O=C(C1=C(O)C(=O)N(CCN2CCOCC2)C1c1cccc(F)c1)c1cc2ccccc2o1` (configuration not stated)?
HCMV inh: inactive; HCV inhibitor: inactive; Pf growth 96h: inconclusive; Pf growth 48h: inactive; SARS PLP yeast: inactive; Sm TGR block: 45µM

What do the screens show for `CC1CC(C)CN(C(=O)/C(=C\c2ccccc2)c2ccccc2)C1` (configuration not stated)?
HCMV inh: inconclusive; HCV inhibitor: inactive; Pf growth 96h: inactive; Pf growth 48h: 1.9µM; SARS PLP yeast: inactive; Sm TGR block: inactive

How did COc1ccc(OC)c(S(=O)(=O)CC(=O)c2cc3ccccc3oc2=O)c1 do in these assays?
HCMV inh: inactive

How did CC1(C(=O)NNC(=O)c2ccc(=O)oc2)CC1Br (configuration not stated) do in these assays?
HCMV inh: inactive; HCV inhibitor: inactive; Pf growth 96h: inactive; Pf growth 48h: inactive; SARS PLP yeast: inactive; Sm TGR block: 10µM

What do the screens show for `N#CCCN(CCCN1CCOCC1)CN1C(=O)c2ccccc2C1=O`?
HCMV inh: inactive

What do the screens show for `Cc1cccc(NC(=O)/C(=C\c2ccco2)NC(=O)c2cccs2)c1`?
HCMV inh: inactive; HCV inhibitor: inactive; Pf growth 96h: inactive; Pf growth 48h: inconclusive; SARS PLP yeast: inactive; Sm TGR block: 50.1µM

How did Cn1cnnc1SCC(=O)Nc1ccccc1Sc1ccccc1 do in these assays?
HCMV inh: -62.7; HCV inhibitor: inactive; Pf growth 96h: inconclusive; Pf growth 48h: inactive; SARS PLP yeast: inactive; Sm TGR block: inactive

Results for COC(=O)N/N=C/c1ccc(-c2cccc(Cl)c2)o1 ?
HCMV inh: inactive; HCV inhibitor: inactive; Pf growth 96h: inactive; Pf growth 48h: inactive; SARS PLP yeast: inactive; Sm TGR block: inactive

What do the screens show for `O=C(NC(=O)c1c(F)cccc1F)O/N=C1\CCCc2occc21`?
HCMV inh: inactive; HCV inhibitor: inactive; Pf growth 96h: inactive; Pf growth 48h: 2.3µM; SARS PLP yeast: inactive; Sm TGR block: inactive

Results for Cn1c(N)c(C(=O)COC(=O)C2(c3ccccc3F)CCCC2)c(=O)n(C)c1=O ?
HCMV inh: inactive; HCV inhibitor: inactive; Pf growth 96h: inactive; Pf growth 48h: inactive; SARS PLP yeast: inactive; Sm TGR block: inactive

Results for Cc1ccc(-n2c(SCC(=O)N3CCCc4ccccc43)nnc2-c2cccnc2)c(C)c1 ?
HCMV inh: inconclusive; HCV inhibitor: inconclusive; Pf growth 96h: inactive; Pf growth 48h: inconclusive; SARS PLP yeast: inactive; Sm TGR block: inactive

What do the screens show for `C=CC[C@@H](CC(=O)OC(C)(C)C)C(=O)OC[C@@H]1CCCN1C(=O)[C@@H](CC=C)CC(=O)N(CCO)Cc1ccccc1`?
HCMV inh: inactive; HCV inhibitor: inactive; SARS PLP yeast: inactive

Results for Cc1ccccc1-c1nc(CS(=O)CC(=O)NC2CCCCC2)c(C)o1 (configuration not stated) ?
HCMV inh: inactive; HCV inhibitor: inactive; Pf growth 96h: inactive; Pf growth 48h: inactive; SARS PLP yeast: inactive; Sm TGR block: 40µM

What do the screens show for `COc1cccc([C@@H]2CC=C(C(=O)O)[C@H](c3ccc(C)cc3)N2S(=O)(=O)c2ccc(C)cc2)c1`?
HCMV inh: inactive; HCV inhibitor: inactive; SARS PLP yeast: inactive

How did CC(=O)N1N=C(c2ccc(NS(=O)(=O)c3ccccc3)cc2)CC1c1ccco1 (configuration not stated) do in these assays?
HCMV inh: inactive; HCV inhibitor: inconclusive; Pf growth 96h: inconclusive; Pf growth 48h: inconclusive; SARS PLP yeast: inactive; Sm TGR block: inactive

Results for Cc1cc(OC(F)F)ccc1NC(=S)NC1CCCC1 ?
HCMV inh: inactive; HCV inhibitor: inactive; Pf growth 96h: 13.1µM; Pf growth 48h: inconclusive; SARS PLP yeast: inactive; Sm TGR block: inactive

Results for CSc1nc(COC(=O)NC(C)C)c(COC(=O)NC(C)C)n1Cc1ccccc1 ?
HCMV inh: inactive

Results for CCOC(=O)[C@@H]1[C@H]2COc3ccc(Br)cc3[C@@H]2N2C(=O)N(c3ccc(Br)cc3)C(=O)[C@@]12C ?
HCMV inh: inactive; HCV inhibitor: inactive; SARS PLP yeast: inactive

Results for COc1ccc(C(CNC(=O)C(C)(C)Oc2ccc(Cl)cc2)N2CCOCC2)cc1 (configuration not stated) ?
HCMV inh: inactive; HCV inhibitor: inactive

How did CC(c1ccccc1)C(Cc1nc2ccccc2[nH]1)c1nc2ccccc2[nH]1 (configuration not stated) do in these assays?
Pf growth 96h: inactive; Pf growth 48h: 7.38µM; SARS PLP yeast: inactive; Sm TGR block: inactive
